This is an account of results in PubChem BioAssay (Tox21).

Values joined by “and” are separate entries in the source; they are usually repeats but may differ in a detail not shown here. Identical values can stand only once. Results filed as inconclusive are left out. A call without a number means that no potency is given here. A structure can be active in one record and inactive in another. Active and inactive are the calls of the source. The call rests on the fitted dose curve; in most records, active means well fitted activation curve with a large enough effect in the repeat runs; inconclusive means weak or mixed curves; inactive means flat fitted curve, though single readings scatter.
Potency means the concentration at half of the fitted maximal effect.

The experiment is described as follows: A CellTox Green Cytotoxicity Assay to monitor cytotoxicity in HepG2 cells - 8 hour (AID 1224890). Further: nearly all actives have a fitted effect of over 45% in size. Particulars: CellTox Green fluorescence; series mostly up to 76.8 µM. From the text:
National Center for Advancing Translational Sciences [NCATS]
NIH Chemical Genomics Center [NCGC]
U.S. Environmental Protection Agency [EPA]
National Institutes of Environmental Health Sciences [NIEHS]
National Toxicology Program [NTP]
Cell-based models are critical for drug discovery. Determining the natural cytotoxic effects resulting from test compounds is an essential research activity. A CellTox Green Cytotoxicity Assay to monitor cytotoxicity in real time of continues cell culture during 40 hours of the compound treatment was used to screen Tox21 10K library compounds in HepG2 cells. CellTox Green Cytotoxicity Assay is a nonlytic, homogeneous, biofluorescent method to measure cytotoxicity in cell culture after experimental manipulation. The assay system uses a proprietary asymmetric cyanine dye that is excluded from viable cells but preferentially stains the dead cell's DNA. […] Viable cells produce no appreciable increases in fluorescence. Therefore, the fluorescence signal produced by the binding interaction with dead cell DNA is proportional to cytotoxicity.
The mixture of HepG2 cell suspension and reagents were dispensed at 600cells/6 ul/well in 1536-well tissue culture treated black solid bottom plates using a Multidrop dispenser. After the assay plates were incubated at a 37 C/5% CO2 incubator for 5 hours, 23 nL of compounds dissolved in DMSO, positive and negative controls was transferred to the assay plate by a pintool work station. The plates were incubated at 37 C for 40 hours. The fluorescence intensity were measured at 0h, 8h, 16h, 24h, 32h and 40h time points using ViewLux plate reader during compound treatment.
For `C[C@]12C=CC(=O)C=C1CC[C@@H]1[C@@H]2[C@@H](O)C[C@@]2(C)[C@H]1CC[C@]2(O)C(=O)CO`, the Potency entry was “inactive”.

`c1ccc2[nH]ccc2c1`: the Potency entry was “inactive”.

Turning to `CC(=O)OCC(COC(C)=O)OC(C)=O`, the Potency entry was “inactive”.

Turning to `NC(=O)c1ccccc1O`, the Potency entry is “inactive”.

Consider `Cc1ccc(S(=O)(=O)NC(=O)NN2CCCCCC2)cc1`, for which the Potency result is “inactive”.

Take `O=C(O)CCCCC(=O)O`: the Potency result was “inactive”.

Take `O=c1ccc2ccccc2o1`: the Potency result was “inactive”.

As for `N=C(N)c1ccc(OCCCCCOc2ccc(C(=N)N)cc2)cc1`, the Potency entry is “inactive”.

For the molecule `Cn1cc[nH]c1=S`, the Potency result was “inactive”.

`CCCC(CCC)C(=O)O`: the Potency result is “inactive”.

As to `O=C(O)c1cccc([N+](=O)[O-])c1`, the Potency entry is “inactive”.

Turning to `O=C(c1ccccc1)C(O)c1ccccc1` (stereo not given), the Potency entry is “inactive”.

As to `O=C(O)CCCCCCCC(=O)O`, the Potency result is “inactive”.

For the molecule `CCCCC1C(=O)N(c2ccccc2)N(c2ccccc2)C1=O`, the Potency entry is “inactive”.

For `Nc1ccc(S(=O)(=O)c2ccc(N)cc2)cc1`, the Potency result was “inactive”.

Take `Nc1ccc(S(=O)(=O)Nc2nccs2)cc1`: the Potency result is “inactive and 43.6 µM (active)”.

In the case of `CCCCC(CC)COC(=O)/C=C/c1ccc(OC)cc1` (stereo not given), the Potency result is “inactive”.

On to `CC(=O)Nc1nnc(S(N)(=O)=O)s1`, for which the Potency entry was “inactive”.

Turning to `OCCc1ccccc1`, the Potency result was “inactive”.

For the molecule `Nc1ccc(O)c(C(=O)O)c1`, the Potency entry was “inactive”.

As to `CCCC(O)C(CC)CO` (stereo not given), the Potency entry is “inactive”.

For `NC(N)=NC(=O)c1nc(Cl)c(N)nc1N`, the Potency result was “inactive”.

Take `O=S(=O)(O)c1ccc2cc(O)ccc2c1`: the Potency entry was “inactive”.

`Cc1cn([C@H]2C[C@H](N=[N+]=[N-])[C@@H](CO)O2)c(=O)[nH]c1=O`: the Potency result is “inactive”.

As to `O=C(O)CS`, the Potency entry is “inactive”.

In the case of `CC(C)[C@@H]1CC[C@@H](C)C[C@H]1O`, the Potency entry is “inactive”.

Take `O=C(O)c1[nH]n(-c2ccc(S(=O)(=O)O)cc2)c(=O)c1N=Nc1ccc(S(=O)(=O)O)cc1`: the Potency result was “inactive”.

On to `Cc1ccc(O)cc1`, for which the Potency entry was “inactive”.

Consider `O=C(C1CCCCC1)N1CC(=O)N2CCc3ccccc3C2C1` (stereo not given), for which the Potency entry was “inactive”.

Regarding `COc1ccc2[nH]cc(CCNC(C)=O)c2c1`, the Potency entry is “inactive”.

For the molecule `CC1(C)[C@@H]2CC[C@@]1(C)C(=O)C2`, the Potency result is “inactive”.

For `O=C1CN(/N=C/c2ccc([N+](=O)[O-])o2)C(=O)N1`, the Potency entry was “inactive”.

As for `CC(=O)NS(=O)(=O)c1ccc(N)cc1`, the Potency result is “inactive”.

As for `NC(=O)NC1NC(=O)NC1=O` (stereo not given), the Potency entry was “inactive”.

`O=C(c1ccccc1)c1ccccc1`: the Potency result is “inactive”.

For the molecule `O=NO`, the Potency entry is “inactive”.

On to `Oc1ccc(/C=C/c2cc(O)cc(O)c2)cc1`, for which the Potency entry was “inactive”.

`NC(=O)c1cnccn1`: the Potency entry was “inactive”.

`CC(O)CO` (stereo not given): the Potency entry is “inactive”.

In the case of `Cc1cc(=O)n(-c2ccccc2)n1C`, the Potency entry was “inactive”.
